Source: PubChem BioAssay (National Center for Advancing Translational Sciences (NCATS))
This is a sample that favours compounds with a hit; in the whole collection about 8% have one here.
MARV entry inh = inhibitors of Marburg virus binding or cell entry | Potency, µM (titrated, usually from 37.8 µM), usual class: inhibitors | Marburg virus pseudotyped entry inhibition, cell reporter | hit rate 1.8% among 300,000; calls by dose curve; tested in HEK293 cells
HCMV inh = human cytomegalovirus inhibition; HFF cells, HCMV-luciferase reporter, 72 h; stronger effect = lower value; activity change, negative = inhibition, % at 57.5 µM; hit rate 4.5% among 410,000; AID 1259415; in the data active = activity change below about -60%; inconclusive = no clear call, values can overlap the other calls; inactive = above about -39%
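Inhibition of viral replication was scored as loss of reporter luminescence in HFFs infected with HCMV-luciferase (MOI 1 PFU/cell) for 72 h; compounds tested at 2 doses, normalized to buffer and Salinomycin controls.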
SARS PLP yeast = SARS-CoV PLP inhibition in yeast. Potency, µM (doses to about 32.9 µM), hits mostly activators. hit rate 0.19% among 330,000. S. cerevisiae expressing SARS-CoV PLpro, growth rescue. AID 485353; calls by dose curve; note: nearly all actives have a fitted effect of over 55% in size
LASV entry inh = inhibitors of Lassa virus binding or cell entry. Lassa virus pseudotype entry inhibition, cell reporter. Potency, µM (titrated, usually from 37.9 µM), hits mostly inhibitors. hit rate 1.2% among 300,000. AID 540256; calls by dose curve; tested in HEK293 cells; note: nearly all actives have a fitted effect of over 50% in size
FMDV inh = foot and mouth disease virus antiviral activity | hit rate 1.2% among 410,000 | AID 1159524 | Potency, µM (titrated, usually from 57.9 µM), actives largely listed as inhibitors | FMDV antiviral cell-based qHTS; calls by dose curve; tested in HEK293T cells; note: read-out not given here; nearly all actives have a fitted effect of over 45% in size
HCV inhibitor = HCV inhibition. Huh7.5.1 HCVcc-Cre infection, luciferase reporter, 44 h. Potency, µM (top dose mostly 41.8 µM), actives largely listed as inhibitors. hit rate 3.4% among 340,000; active = well fitted inhibition curve with a large enough effect; inconclusive = small, poorly fitted or top-dose-only effect, or another doubt; inactive = no such curve, though single readings can be large or run the other way
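After 44 h co-culture of compound, cells and HCVcc-Cre (~0.5 moi), substrate is added for 15 min at room temperature and luciferase measured over 15 sec. Cells were seeded at 1,000/well and pre-cultured 4 h.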
Of the large screens only hits and unclear results are named; the others gave an inactive call.

CCOc1ccc(CCNC(=O)Cn2c(-c3cccs3)cc3cc(F)ccc32)cc1OCC	MARV entry inh inconclusive, LASV entry inh 11.2µM (no result: SARS PLP yeast, HCV inhibitor)
COC(=O)c1ccccc1S(=O)(=O)N1CCCC(c2nc3c(nnn3Cc3ccc(C)cc3)c(=O)[nH]2)C1 (stereo not given)	HCMV inh -78, LASV entry inh inconclusive
COc1cc(NC(=O)COc2cc(O)c3c(c2)OC(C)(C)CC3=O)cc(OC)c1	HCV inhibitor 2.8µM (no result: MARV entry inh, LASV entry inh)
CCC(C)NS(=O)(=O)c1ccc(S(=O)(=O)N(CCc2ccc(OC)c(OC)c2)Cc2cccs2)cc1 (stereo not given)	MARV entry inh 3.5µM, HCMV inh -64, LASV entry inh inconclusive, HCV inhibitor 11µM
CC(=O)NC(c1ccc(N(C)C)cc1)c1cc(Cl)c2cccnc2c1O (stereo not given)	HCMV inh -100 (no result: MARV entry inh, SARS PLP yeast, LASV entry inh, HCV inhibitor)
O=C(Nc1ccc(Cl)cc1)Nc1cccc(C(=O)O)c1	MARV entry inh 0.92µM, LASV entry inh 0.33µM, FMDV inh 8.9µM
Oc1ccc(CCNc2c3ccccc3nc3ccccc23)cc1O	MARV entry inh 10µM, HCMV inh -100, LASV entry inh inconclusive
Cc1ccc(S(=O)(=O)N2CCC(C(=O)N3CCCC3C(=O)N[C@@H](CC(C)C)C(=O)NCC(N)=O)CC2)cc1 (stereo not given in full)	HCV inhibitor 1µM (no result: MARV entry inh, LASV entry inh)
CCOCc1cnc(C)nc1NCC(=O)c1c(C)[nH]c2cc(C)ccc12	HCMV inh -101 (no result: FMDV inh)
CCOCc1cnc(C)nc1NCC(=O)c1c(C)[nH]c2ccccc12	MARV entry inh inconclusive, HCMV inh -80
O=S(=O)(c1ccc(Br)cc1)c1nc(-c2ccco2)oc1SCc1ccccc1Cl	none (no result: SARS PLP yeast, HCV inhibitor)
N#C/C(=C\c1ccc(C(=O)O)cc1)c1ccccn1	LASV entry inh inconclusive
CCc1sc(C(=O)NCCc2ccc(S(N)(=O)=O)cc2)cc1Br	HCMV inh -68, LASV entry inh inconclusive
COc1ccc(CCNC(=O)COc2cc(O)c3c(c2)OC(C)(C)CC3=O)cc1	HCV inhibitor inconclusive (no result: MARV entry inh, LASV entry inh)
Cc1ccc(C)c(S(=O)(=O)c2nnn3c2nc(NCc2ccc4c(c2)OCO4)c2sccc23)c1	HCMV inh -78.6, LASV entry inh inconclusive (no result: MARV entry inh, SARS PLP yeast, HCV inhibitor)
O=C(Cn1c(=O)nc(-c2ccccc2)c2cc(Cl)ccc21)NCc1ccccc1	HCMV inh inconclusive, FMDV inh 14µM (no result: MARV entry inh, SARS PLP yeast, HCV inhibitor)
CN1CCN(c2nc(-c3cccnc3)nc3ccccc23)CC1	MARV entry inh inconclusive, LASV entry inh inconclusive
O=C(Nc1ncc2c(n1)-c1ccccc1CC2)C1CC1	LASV entry inh inconclusive, HCV inhibitor inconclusive
COc1ccc(S(=O)(=O)NCc2ccncc2)cc1NC(=O)c1ccccc1	MARV entry inh inconclusive, HCMV inh -79
COC(=O)c1cc2ccc(OC)cc2c2cc(OC)c(OC)cc12	FMDV inh inconclusive, HCV inhibitor 1.41µM (no result: MARV entry inh, LASV entry inh)
Cn1c(=O)oc2cc(S(=O)(=O)N3CCC(C(=O)N4CC=C(c5ccccc5)CC4)CC3)ccc21	HCMV inh -73 (no result: MARV entry inh, LASV entry inh)
Cn1c(=O)n(Cc2ccc(F)cc2)c(=O)c2c1nc1n2CCCN1C1CCCCC1	HCMV inh -67, FMDV inh inconclusive
O=C(C[n+]1cc(-c2ccccc2)n2c1CCC2)Nc1nc(-c2ccccc2)cs1	HCV inhibitor inconclusive
COc1ccc(CCNC(=O)COc2cc(O)c3c(c2)OC(C)(C)CC3=O)cc1OC	HCV inhibitor 3.2µM (no result: MARV entry inh, LASV entry inh)
C=CC[C@@]1(C(=O)OC)C=C[C@@H](C)[C@H](c2ccccc2Br)N1C(=O)C(F)(F)F	none (no result: HCMV inh, SARS PLP yeast, FMDV inh, HCV inhibitor)
O=C(CCCN1C(=O)/C(=C/c2cccs2)SC1=S)NNC(=O)c1ccccc1O	HCMV inh inconclusive, SARS PLP yeast inconclusive, LASV entry inh inconclusive, HCV inhibitor inconclusive
O=C(O)c1ccc(/C=C/C(=O)c2ccc3c(c2)OCCCO3)cc1	MARV entry inh inconclusive, LASV entry inh inconclusive, FMDV inh 10µM
Cc1cc(C)cc(NC(=O)CCS(=O)(=O)c2cccc3nsnc23)c1	none (no result: SARS PLP yeast, HCV inhibitor)
Cc1ccc(S(=O)(=O)N2CCC(=O)N([C@H](COCc3cccc(C(F)(F)F)c3)C(C)C)CC2)cc1	LASV entry inh inconclusive (no result: MARV entry inh, SARS PLP yeast, HCV inhibitor)
CC(C)(C)CNCc1ccccc1NC(=O)OC(C)(C)C	none (no result: MARV entry inh, SARS PLP yeast, LASV entry inh, FMDV inh, HCV inhibitor)
CCCN1C(=O)CN(C2CCCCCC2)C(=O)C1c1ccc(OCC)c(OC)c1 (stereo not given)	LASV entry inh inconclusive (no result: MARV entry inh, SARS PLP yeast, HCV inhibitor)
Oc1ccc(N=Nc2ccc3c(c2)OCCO3)c(O)c1	FMDV inh inconclusive (no result: MARV entry inh, LASV entry inh)
Cc1ccc(NC(=O)COC(=O)c2c(-c3ccccc3)noc2C)cc1	HCV inhibitor inconclusive (no result: MARV entry inh, LASV entry inh)
